Source: PubChem BioAssay (NCATS)
Inconclusive results are not listed. Active and inactive are the calls of the source. Unless noted, the call rests on the fitted dose curve; in most records, active means well fitted curve in either direction with a large enough effect (not every such curve was filed as active); inconclusive means small, poorly fitted or top-dose-only effect, or another doubt; inactive means flat fitted curve, though single readings scatter.

test system: not listed separately; assay: Stat Signaling Pathway (AID 446); settings: ME-180 (cervical carcinoma) SIE beta-lactamase reporter, IL-6 stimulated, 5 h; at 17.2 µM (top of the series) unless noted;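 further: ME-180 cervical cancer cells given 40 pM IL-6 alongside compound; SIE-controlled beta-lactamase reporter measured as 460/530 nm FRET emission ratio; on the % scale 0 is the no-effect control and ±100 the full control effect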
Procedure, shortened: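 Compound effects on IL-6-induced STAT reporter activity were measured in ME-180 cells. After overnight culture, cells were co-treated with 40 pM IL-6 for 5 hrs before beta-lactamase substrate loading at room temperature.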

activity, negative = inhibition, inactive:
CCOC(=O)c1c(N)sc(=S)c2c1CCC2 -7.28%, CC1=C(C(=O)Nc2ccccc2)C(c2ccncc2)C(C#N)=C(SCC(=O)NC(C)C)N1 (stereo not given) -4.3%, Cc1ccc(C2/C(=C(/O)c3ccc(OC(C)C)cc3)C(=O)C(=O)N2CCN2CCOCC2)cc1 (stereo not given) -12.8%, COc1ccccc1-n1c(N)c(C(=O)NCC2CCCO2)c2nc3ccccc3nc21 (stereo not given) -0.0521%, O=C(NC1(C(F)(F)F)C(=O)Nc2c1c(=O)[nH]c(=O)n2-c1ccccc1)c1cccnc1 (stereo not given) 3.92%, c1ccc(-c2nc(NCC3CCCO3)c3ccccc3n2)nc1 (stereo not given) -6.67%, CC(C)Cc1[nH]c(=O)c(C#N)c2c1COC(C)(C)C2 2.18%, COC(=O)C1=C(C)N=C2SC(C)C(=O)N2C1c1cccc(F)c1 (stereo not given) -1.23%, CN(C)CCCN1C(=O)C(O)=C(C(=O)c2cc3ccccc3o2)C1c1ccccc1 (stereo not given) 1.48%, NC(=O)CSc1c[nH]c2ccccc12 -0.854%, CC(=O)c1cc2c(=O)c3ccccc3oc2nc1C 7.33%, COc1cccc(C(=O)NCC(=O)n2nc(C)cc2C)c1 16.7%, Cc1nnc(N2CCOCC2)c2ccccc12 5.08%, NC(=O)C(c1ccccc1)C1CCCC1 (stereo not given) 15.2%, O=C(NCCO)c1cccc2c1C(=O)c1ccccc1-2 10.7%, COc1ccc(Oc2nc3c(c(=O)n(C)c(=O)n3C)n2Cc2cccc(OC)c2)cc1 -2.94%, COc1ccc2[nH]c(C)c(C(=O)CN3CCOCC3)c2c1 -2.66%, COC(=O)c1nn2c(C(F)(F)F)cc(-c3ccc(Br)o3)nc2c1Br 0.255%, Oc1ccc(C=Nc2ccc3ncccc3c2)c(O)c1 13.2%, Cc1cccc(N2C(=O)CC(N3CCN(Cc4ccc(Cl)cc4)CC3)C2=O)c1 (stereo not given) 1.94%, CC12CCC(C(=O)N(CCC#N)CCC#N)(CC1=O)C2(C)C (stereo not given) 6.43%, CCC(=O)O[C@@H]1CC(=O)O[C@H](C)CC=CC=C[C@@H](O)[C@H](C)C[C@H](CC=O)[C@H](O[C@H]2O[C@H](C)[C@@H](O[C@H]3C[C@@](C)(O)[C@@H](OC(=O)CC)[C@H](C)O3)[C@H](N(C)C)[C@H]2O)[C@H]1OC -1.1%, CCOC(=O)c1cc(C)n(-c2ccc(OC)c(OC)c2)c1C -14.1%, NS(=O)(=O)c1ccc(-c2ccc(C=NC3CCS(=O)(=O)C3)o2)cc1 (stereo not given) -5.15%, CCN(CC)CCN1C(=O)C(=O)/C(=C(/O)c2c(C)[nH]c(C(=O)OC)c2C)C1c1ccc(OC)cc1 (stereo not given) 9.4%, COc1ccc(OC)c(C2/C(=C(/O)c3ccc(C)cc3)C(=O)C(=O)N2Cc2ccco2)c1 (stereo not given) -18.2%, CCOc1ccc(C2=Nn3c(nnc3-c3cccnc3)SC2)cc1 -4.46%, CCn1c(SCC(=O)O)nc2sc3c(c2c1=O)CCC3 -5.86%, c1coc(-c2nnc3sc(-c4cccs4)nn23)c1 -3.51%, Cc1ccc(-c2nn(C)c(=O)c3ccccc23)cc1CNC(=O)CSc1nc2ccccc2o1 -16.9%, CCC(C(=O)Nc1ncn[nH]1)(C(F)(F)F)C(F)(F)F 13%, COCCCNc1nc2c(c(=O)n(C)c(=O)n2C)n1Cc1cccc(OC)c1 -3.35%, Nc1nnc(CSc2ccc(Cl)cc2)s1 2.04%, COc1ccc(C2N3CC4(C)CN2CC(C)(C3)C4O)cc1OC (stereo not given) 15.4%, CC1(C)Cc2nc(N)c(C(=O)NCCO)cc2CO1 9.02%, Cn1c(=O)c2c3c(sc2n2c(SCC(N)=O)nnc12)CC(C(C)(C)C)CC3 (stereo not given) 14%, Cc1[nH]nc2c1C(CCc1ccccc1)C(C#N)=C(N)O2 (stereo not given) -1.82%, O=C(Oc1cccnc1)c1ccco1 8.88%, Cc1c(O)c(CN2CCCC(C)C2)cc2c3c(c(=O)oc12)CCC3 (stereo not given) 6.92%, CCCOc1cccc(-c2nnc(N)s2)c1 -2.76%

target: Glucocorticoid receptor (Homo sapiens) (UniProt P04150); assay: GR-GFP Redistribution (AID 450;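 active means compounds whose dose series gives a full or clear partial fitted curve of increased nuclear translocation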; further: potency means the concentration at half of the fitted maximal effect); settings: U2OS GR-GFP nuclear translocation, laser cytometry, 2 h; series mostly up to 20.6 µM
Sequence (P04150 whole entry, looked up): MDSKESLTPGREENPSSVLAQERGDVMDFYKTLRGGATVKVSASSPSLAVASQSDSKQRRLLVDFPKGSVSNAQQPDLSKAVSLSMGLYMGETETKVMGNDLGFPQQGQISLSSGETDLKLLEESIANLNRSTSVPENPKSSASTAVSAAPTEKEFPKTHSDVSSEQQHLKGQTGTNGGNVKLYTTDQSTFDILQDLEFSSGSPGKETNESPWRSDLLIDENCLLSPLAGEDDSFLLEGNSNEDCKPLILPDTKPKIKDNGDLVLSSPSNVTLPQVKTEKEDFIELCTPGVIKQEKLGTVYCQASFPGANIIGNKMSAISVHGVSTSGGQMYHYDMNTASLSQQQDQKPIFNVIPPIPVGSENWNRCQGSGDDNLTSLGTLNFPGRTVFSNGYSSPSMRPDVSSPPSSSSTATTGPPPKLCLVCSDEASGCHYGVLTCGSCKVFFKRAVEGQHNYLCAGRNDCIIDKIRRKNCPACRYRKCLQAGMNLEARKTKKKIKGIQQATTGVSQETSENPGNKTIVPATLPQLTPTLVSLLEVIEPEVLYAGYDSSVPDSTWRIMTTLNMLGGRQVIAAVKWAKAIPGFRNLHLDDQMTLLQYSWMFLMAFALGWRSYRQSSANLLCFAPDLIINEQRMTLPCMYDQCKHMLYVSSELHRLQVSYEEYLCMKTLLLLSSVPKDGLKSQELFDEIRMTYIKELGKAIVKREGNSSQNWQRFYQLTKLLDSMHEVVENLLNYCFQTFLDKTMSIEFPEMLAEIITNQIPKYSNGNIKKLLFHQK

Potency, inactive:
CCOC(=O)c1c(N)sc(=S)c2c1CCC2 > 20.6 µM, CC1=C(C(=O)Nc2ccccc2)C(c2ccncc2)C(C#N)=C(SCC(=O)NC(C)C)N1 (stereo not given) > 20.6 µM, Cc1ccc(C2/C(=C(/O)c3ccc(OC(C)C)cc3)C(=O)C(=O)N2CCN2CCOCC2)cc1 (stereo not given) > 20.6 µM, COc1ccccc1-n1c(N)c(C(=O)NCC2CCCO2)c2nc3ccccc3nc21 (stereo not given) > 20.6 µM, O=C(NC1(C(F)(F)F)C(=O)Nc2c1c(=O)[nH]c(=O)n2-c1ccccc1)c1cccnc1 (stereo not given) > 20.6 µM, c1ccc(-c2nc(NCC3CCCO3)c3ccccc3n2)nc1 (stereo not given) > 20.6 µM, CC(C)Cc1[nH]c(=O)c(C#N)c2c1COC(C)(C)C2 > 20.6 µM, COC(=O)C1=C(C)N=C2SC(C)C(=O)N2C1c1cccc(F)c1 (stereo not given) > 20.6 µM, CN(C)CCCN1C(=O)C(O)=C(C(=O)c2cc3ccccc3o2)C1c1ccccc1 (stereo not given) > 20.6 µM, NC(=O)CSc1c[nH]c2ccccc12 > 20.6 µM, CC(=O)c1cc2c(=O)c3ccccc3oc2nc1C > 20.6 µM, COc1cccc(C(=O)NCC(=O)n2nc(C)cc2C)c1 > 20.6 µM, Cc1nnc(N2CCOCC2)c2ccccc12 > 20.6 µM, NC(=O)C(c1ccccc1)C1CCCC1 (stereo not given) > 20.6 µM, O=C(NCCO)c1cccc2c1C(=O)c1ccccc1-2 > 20.6 µM, COc1ccc(Oc2nc3c(c(=O)n(C)c(=O)n3C)n2Cc2cccc(OC)c2)cc1 > 20.6 µM, COc1ccc2[nH]c(C)c(C(=O)CN3CCOCC3)c2c1 > 20.6 µM, COC(=O)c1nn2c(C(F)(F)F)cc(-c3ccc(Br)o3)nc2c1Br > 20.6 µM, Oc1ccc(C=Nc2ccc3ncccc3c2)c(O)c1 > 20.6 µM, Cc1cccc(N2C(=O)CC(N3CCN(Cc4ccc(Cl)cc4)CC3)C2=O)c1 (stereo not given) > 20.6 µM, CC12CCC(C(=O)N(CCC#N)CCC#N)(CC1=O)C2(C)C (stereo not given) > 20.6 µM, CCC(=O)O[C@@H]1CC(=O)O[C@H](C)CC=CC=C[C@@H](O)[C@H](C)C[C@H](CC=O)[C@H](O[C@H]2O[C@H](C)[C@@H](O[C@H]3C[C@@](C)(O)[C@@H](OC(=O)CC)[C@H](C)O3)[C@H](N(C)C)[C@H]2O)[C@H]1OC > 20.6 µM, CCOC(=O)c1cc(C)n(-c2ccc(OC)c(OC)c2)c1C > 20.6 µM, NS(=O)(=O)c1ccc(-c2ccc(C=NC3CCS(=O)(=O)C3)o2)cc1 (stereo not given) > 20.6 µM, CCN(CC)CCN1C(=O)C(=O)/C(=C(/O)c2c(C)[nH]c(C(=O)OC)c2C)C1c1ccc(OC)cc1 (stereo not given) > 20.6 µM, COc1ccc(OC)c(C2/C(=C(/O)c3ccc(C)cc3)C(=O)C(=O)N2Cc2ccco2)c1 (stereo not given) > 20.6 µM, CCOc1ccc(C2=Nn3c(nnc3-c3cccnc3)SC2)cc1 > 20.6 µM, CCn1c(SCC(=O)O)nc2sc3c(c2c1=O)CCC3 > 20.6 µM, c1coc(-c2nnc3sc(-c4cccs4)nn23)c1 > 20.6 µM, Cc1ccc(-c2nn(C)c(=O)c3ccccc23)cc1CNC(=O)CSc1nc2ccccc2o1 > 20.6 µM, CCC(C(=O)Nc1ncn[nH]1)(C(F)(F)F)C(F)(F)F > 20.6 µM, COCCCNc1nc2c(c(=O)n(C)c(=O)n2C)n1Cc1cccc(OC)c1 > 20.6 µM, Nc1nnc(CSc2ccc(Cl)cc2)s1 > 20.6 µM, COc1ccc(C2N3CC4(C)CN2CC(C)(C3)C4O)cc1OC (stereo not given) > 20.6 µM, CC1(C)Cc2nc(N)c(C(=O)NCCO)cc2CO1 > 20.6 µM, Cn1c(=O)c2c3c(sc2n2c(SCC(N)=O)nnc12)CC(C(C)(C)C)CC3 (stereo not given) > 20.6 µM, Cc1[nH]nc2c1C(CCc1ccccc1)C(C#N)=C(N)O2 (stereo not given) > 20.6 µM, O=C(Oc1cccnc1)c1ccco1 > 20.6 µM, Cc1c(O)c(CN2CCCC(C)C2)cc2c3c(c(=O)oc12)CCC3 (stereo not given) > 20.6 µM, CCCOc1cccc(-c2nnc(N)s2)c1 > 20.6 µM
